Assay results from PubChem BioAssay.
Several values for one entry are separate records, joined by “and”; a condition that tells them apart may be missing. Equal values may be shown once. Some compounds were tested as several samples or in several runs, with calls that do not always agree. Activity calls are given as the source filed them.

Assays:
[1] = small molecules captured by biotinylated probe aFSTL3 – biochemical, small-molecule microarray, fluorescence 635/667, stem cell growth factor project, primary screen (AID 1064); settings: higher = more signal;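 also: measures binding of the biotinylated anti-FSTL3 antibody to printed compounds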
[2] = binders from COS7 lysate, DM2A8 probe, primary screen, torsin A project, cell lysate, small-molecule microarray, fluorescence 635/667 (AID 1065); settings: higher = more signal, COS7 lysate expressing mutant human TOR1A
[3] = small molecules captured by biotinylated probe aFGF2 – biochemical, small-molecule microarray, fluorescence 635/667, stem cell growth factor project, primary screen (AID 1067); settings: higher = more signal;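 also: measures binding of biotinylated aFGF2 protein to printed compounds on slides; z-score merges feature fluorescence and signal-to-noise across triplicate slides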
[4] = small molecules captured by biotinylated probe aFGF10 – biochemical, small-molecule microarray, fluorescence 635/667, stem cell growth factor project, primary screen (AID 1071); settings: higher = more signal;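 also: score merges 667 nm spot intensity and signal to noise from triplicate slides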
[5] = target: Neurogenic locus notch homolog protein 2 (Homo sapiens) (UniProt Q04721); test: small molecules binding Notch2 protein – biochemical, small-molecule microarray, 635 nm fluorescence, stem cell growth factors, primary screen (AID 1073); settings: higher = more signal
[6] = target: Pro-neuregulin-1, membrane-bound isoform (Homo sapiens) (UniProt Q02297); test: small molecules binding neuregulin-1 protein – biochemical, small-molecule microarray, fluorescence 635/667, psychiatric disease protein project, primary screen (AID 1075); settings: NRG1 binding, 635 nm fluorescence, higher = more signal;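 also: score combines 667 nm spot fluorescence with signal to noise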
Pro-neuregulin-1, membrane-bound isoform (Homo sapiens), sequence (Q02297 whole entry, looked up, the tested form may be a part, canonical isoform): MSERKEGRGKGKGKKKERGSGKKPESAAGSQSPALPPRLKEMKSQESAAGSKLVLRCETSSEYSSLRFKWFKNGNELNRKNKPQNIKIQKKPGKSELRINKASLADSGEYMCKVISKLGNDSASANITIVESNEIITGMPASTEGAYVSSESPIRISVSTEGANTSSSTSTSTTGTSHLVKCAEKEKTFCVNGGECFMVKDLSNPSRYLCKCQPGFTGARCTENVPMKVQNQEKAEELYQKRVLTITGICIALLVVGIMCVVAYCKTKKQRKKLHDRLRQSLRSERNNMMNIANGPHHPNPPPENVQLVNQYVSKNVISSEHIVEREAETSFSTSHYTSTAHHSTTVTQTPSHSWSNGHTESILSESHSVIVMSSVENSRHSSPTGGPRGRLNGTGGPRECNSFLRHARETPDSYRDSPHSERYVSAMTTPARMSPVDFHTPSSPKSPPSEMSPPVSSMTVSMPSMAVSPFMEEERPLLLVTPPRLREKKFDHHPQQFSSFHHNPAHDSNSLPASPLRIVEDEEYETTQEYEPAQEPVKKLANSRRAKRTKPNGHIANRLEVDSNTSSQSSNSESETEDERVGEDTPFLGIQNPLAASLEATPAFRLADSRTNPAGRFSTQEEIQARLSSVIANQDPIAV

[7] = system: Neuregulin-1 EGF-like domain; test: small molecules binding NRG1 EGF domain – biochemical, small-molecule microarray, 635 nm fluorescence, primary screen (AID 1081); settings: higher = more signal;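 also: binding of the protein to compounds printed on small-molecule microarray slides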
[8] = FRG1 expression reporter modulators in myotubes – cell-based, C2C12 myotubes, firefly/Renilla luciferase, luminescence, FRG1 inhibition for FSHD, primary screen (AID 1084); settings: FRG1 promoter luciferase, higher = more signal, called active from +8 up or from −8 down
[9] = small molecules captured by biotinylated probe aFST – biochemical, small-molecule microarray, fluorescence 635/667, stem cell growth factor project, primary screen (AID 1086); settings: higher = more signal;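 also: score merges 667 nm fluorescence with signal-to-noise of each printed compound spot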
[10] = binders of probe aHhip on microarray, primary screen, stem cell growth factor project, biochemical, small-molecule microarray, fluorescence 635/667 (AID 1087); settings: higher = more signal;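 also: score merges spot fluorescence at 667nm with spot signal to noise ratio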
[11] = system: PRMT1 (protein arginine N-methyltransferase 1); test: small molecules binding arginine methyltransferase PRMT1 – biochemical, small-molecule microarray, 635 nm fluorescence, primary screen (AID 1088); settings: higher = more signal;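 also: binding of Prmt1 protein to compounds spotted on small-molecule microarray slides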
[12] = growth effects on S. cerevisiae YJM789 – YJM789 clinical isolate, OD600, 24 h, basal, primary screen (AID 1089); settings: higher = more signal, called active from +8 up or from −8 down;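 also: growth of clinical yeast isolate S. cerevisiae YJM 789 seeded 1000 cells per well; test concentration not given here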
[13] = S. pombe growth modifiers, basal conditions – strain 972, OD600, 24 h, no modulator, primary screen (AID 1090);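 also: basal condition with compound alone and no growth modifier present; test concentration not given here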; settings: S. pombe 972 growth, higher = more signal, called active from +8 up or from −8 down
[14] = budding yeast growth modifiers under rapamycin – strain BY4716, OD600, 96 h, primary screen (AID 1091); also: test concentration not given here; settings: S. cerevisiae BY4716 + rapamycin, higher = more signal, called active from +8 up or from −8 down
[15] = target: Torsin-1A-interacting protein 2 (Homo sapiens) (UniProt Q8NFQ8); test: small molecules binding lysate-expressed LULL1 – cell lysate, human LULL1 lysate, 635/667 nm fluorescence, primary screen (AID 1092); settings: small-molecule microarray, hLULL1 lysate binding, 635 nm fluorescence; higher = more signal;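 also: probe is lysate of COS7 cells overexpressing human LULL1; score merges per-feature 667 nm fluorescence with signal-to-noise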
Torsin-1A-interacting protein 2 (Homo sapiens), sequence (Q8NFQ8 whole entry, looked up): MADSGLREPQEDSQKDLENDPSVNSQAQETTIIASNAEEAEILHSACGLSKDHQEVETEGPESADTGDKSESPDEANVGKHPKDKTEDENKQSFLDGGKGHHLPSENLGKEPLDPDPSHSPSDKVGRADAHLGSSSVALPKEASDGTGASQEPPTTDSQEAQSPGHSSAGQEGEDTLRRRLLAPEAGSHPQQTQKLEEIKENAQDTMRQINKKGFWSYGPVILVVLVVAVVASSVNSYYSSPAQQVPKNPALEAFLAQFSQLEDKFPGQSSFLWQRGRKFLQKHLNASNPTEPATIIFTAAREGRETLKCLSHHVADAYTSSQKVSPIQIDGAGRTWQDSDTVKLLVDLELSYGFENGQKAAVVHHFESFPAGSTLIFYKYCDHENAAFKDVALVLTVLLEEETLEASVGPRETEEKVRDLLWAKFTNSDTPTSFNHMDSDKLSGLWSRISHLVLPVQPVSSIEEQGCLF

[16] = optical density change of DRC41 E. coli – strain DRC41, OD650, 24 h, E. coli filamentation project, primary screen (AID 1093);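 also: MC1000 strain lacking acrAB efflux and sulA so SOS filamentation is blocked; test concentration not given here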; settings: E. coli DRC41 growth, higher = more signal, called active from +8 up or from −8 down
[17] = probe aLefty2 binding to arrayed compounds – biochemical, biotinylated probe, 635/667 nm fluorescence, primary screen (AID 1094); settings: small-molecule microarray, higher = more signal;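 also: score merges spot fluorescence near 667 nm with spot signal-to-noise ratio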
[18] = system: Noggin (protein binding on small-molecule microarray); test: small molecules binding Noggin protein – biochemical, 635/667 nm fluorescence, primary screen (AID 1095); settings: 635 nm fluorescence, higher = more signal;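 also: score merges 667 nm feature fluorescence with signal to noise over triplicate slides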
[19] = target: Neurogenic locus notch homolog protein 3 (Homo sapiens) (UniProt Q9UM47); test: small molecules binding NOTCH3 protein – biochemical, 635/667 nm fluorescence, primary screen (AID 1096); settings: small-molecule microarray, 635 nm fluorescence, higher = more signal
Neurogenic locus notch homolog protein 3 (Homo sapiens), sequence (Q9UM47 whole entry, looked up): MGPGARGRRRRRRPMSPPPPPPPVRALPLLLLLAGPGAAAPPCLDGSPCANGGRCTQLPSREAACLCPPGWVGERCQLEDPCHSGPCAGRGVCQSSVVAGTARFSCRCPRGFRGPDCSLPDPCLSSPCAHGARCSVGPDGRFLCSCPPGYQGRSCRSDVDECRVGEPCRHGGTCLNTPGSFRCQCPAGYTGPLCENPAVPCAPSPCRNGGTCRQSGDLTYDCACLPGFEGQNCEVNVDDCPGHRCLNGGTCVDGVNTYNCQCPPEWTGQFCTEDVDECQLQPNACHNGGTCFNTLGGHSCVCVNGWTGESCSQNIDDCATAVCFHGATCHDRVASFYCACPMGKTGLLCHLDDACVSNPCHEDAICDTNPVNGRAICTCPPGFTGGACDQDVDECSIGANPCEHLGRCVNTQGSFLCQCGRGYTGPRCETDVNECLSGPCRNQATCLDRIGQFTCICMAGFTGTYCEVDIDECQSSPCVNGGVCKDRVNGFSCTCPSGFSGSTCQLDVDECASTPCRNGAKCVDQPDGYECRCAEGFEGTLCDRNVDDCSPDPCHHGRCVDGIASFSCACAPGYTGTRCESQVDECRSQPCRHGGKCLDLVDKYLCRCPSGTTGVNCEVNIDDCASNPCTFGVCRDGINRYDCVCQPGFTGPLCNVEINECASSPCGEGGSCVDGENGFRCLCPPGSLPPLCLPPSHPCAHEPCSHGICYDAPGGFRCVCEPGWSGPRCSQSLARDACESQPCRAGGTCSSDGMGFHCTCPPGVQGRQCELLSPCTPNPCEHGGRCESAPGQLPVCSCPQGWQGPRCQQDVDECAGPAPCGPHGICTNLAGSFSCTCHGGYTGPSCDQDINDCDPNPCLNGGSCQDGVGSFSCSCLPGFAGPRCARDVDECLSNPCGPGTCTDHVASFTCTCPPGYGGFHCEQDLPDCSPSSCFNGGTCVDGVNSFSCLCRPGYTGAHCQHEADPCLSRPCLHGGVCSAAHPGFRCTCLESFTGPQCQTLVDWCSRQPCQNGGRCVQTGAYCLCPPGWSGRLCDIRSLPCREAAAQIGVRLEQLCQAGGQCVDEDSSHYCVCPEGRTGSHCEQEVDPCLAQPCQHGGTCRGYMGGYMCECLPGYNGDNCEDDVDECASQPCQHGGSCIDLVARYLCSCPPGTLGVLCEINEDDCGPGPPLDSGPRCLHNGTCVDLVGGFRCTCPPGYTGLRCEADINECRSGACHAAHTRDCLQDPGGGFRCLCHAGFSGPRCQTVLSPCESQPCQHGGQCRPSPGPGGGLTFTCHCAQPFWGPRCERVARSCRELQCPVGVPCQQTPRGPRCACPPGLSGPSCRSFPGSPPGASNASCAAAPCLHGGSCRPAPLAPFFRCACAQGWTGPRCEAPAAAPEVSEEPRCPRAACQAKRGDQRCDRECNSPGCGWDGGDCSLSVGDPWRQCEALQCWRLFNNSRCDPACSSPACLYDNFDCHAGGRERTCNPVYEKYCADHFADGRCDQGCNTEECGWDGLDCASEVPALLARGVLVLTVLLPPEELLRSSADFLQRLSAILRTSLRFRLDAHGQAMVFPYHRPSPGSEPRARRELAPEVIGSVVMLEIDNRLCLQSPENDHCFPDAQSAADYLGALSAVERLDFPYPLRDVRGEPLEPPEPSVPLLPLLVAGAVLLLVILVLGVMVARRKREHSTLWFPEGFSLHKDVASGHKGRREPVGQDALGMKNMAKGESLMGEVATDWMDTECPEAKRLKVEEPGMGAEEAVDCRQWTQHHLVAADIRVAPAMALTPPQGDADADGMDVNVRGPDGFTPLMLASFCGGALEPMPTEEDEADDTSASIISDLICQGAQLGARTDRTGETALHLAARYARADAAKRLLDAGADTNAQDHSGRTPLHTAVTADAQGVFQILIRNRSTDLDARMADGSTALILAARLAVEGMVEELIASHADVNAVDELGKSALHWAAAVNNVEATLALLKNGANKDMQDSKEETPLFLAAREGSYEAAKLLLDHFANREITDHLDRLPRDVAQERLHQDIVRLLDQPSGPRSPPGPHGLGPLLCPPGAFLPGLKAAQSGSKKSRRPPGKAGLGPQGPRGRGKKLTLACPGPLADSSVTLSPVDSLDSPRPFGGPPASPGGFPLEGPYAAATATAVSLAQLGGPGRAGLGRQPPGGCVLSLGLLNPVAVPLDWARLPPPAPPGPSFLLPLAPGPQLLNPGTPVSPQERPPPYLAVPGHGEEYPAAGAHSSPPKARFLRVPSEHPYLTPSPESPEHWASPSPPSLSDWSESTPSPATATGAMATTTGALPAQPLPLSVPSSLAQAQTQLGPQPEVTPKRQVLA

[20] = probe aEGFR binding to arrayed compounds – biochemical, biotinylated probe, 635/667 nm fluorescence, primary screen (AID 1097); settings: small-molecule microarray, higher = more signal;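 also: probe is a biotinylated anti-EGFR antibody binding compounds printed on slides; score combines fluorescence near 667 nm and signal to noise of each spot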

Compound	composite z-score [1]	composite z-score [2]	composite z-score [3]	composite z-score [4]	composite z-score [5]	composite z-score [6]	composite z-score [7]	z-score [8]	composite z-score [9]	composite z-score [10]	composite z-score [11]	z-score [12]	z-score [13]	z-score [14]	composite z-score [15]	z-score [16]	composite z-score [17]	composite z-score [18]	composite z-score [19]	composite z-score [20]
C=C[C@@H](OC)[C@H](O)c1ccc(OCCO)cc1	-0.145 and 0.184	-0.492 and -1.23	-0.206 and -0.178	-0.976 and -0.915	-1.07 and -1.57	-0.748 and -0.394	-0.0048 and 0.0968	1.74 (inactive) and 0.386 (inactive)	-0.984 and -1.26	-0.236 and -0.196	0.194 and -0.0886	-0.0303 (inactive) and -2.64 (inactive)	0.331 (inactive) and -1.68 (inactive)	-0.603 (inactive) and -0.883 (inactive)	1.5 and -0.567	-0.443 (inactive) and 2.25 (inactive)	-0.0466 and -0.0666	-0.902 and -0.131	-0.19 and -0.876	-0.383 and -0.265
CC[C@@H]1C(Sc2ccccc2)C(C(=O)O)[C@H](c2ccc(C)cc2)N1S(=O)(=O)c1ccc(C)cc1 (stereo not given in full)	0.249 and -0.499	0.364 and -0.0981	0.0013 and 0.166	0.579 and 0.288	1.56 and 1.12	1.82 and 1.91	1.39 and 1.2	-3.66 (inactive) and -3.89 (inactive)	0.254 and 1.05	-0.179 and -0.0994	1.25 and 1.49	-0.768 (inactive) and -2.59 (inactive)	0.796 (inactive) and -0.975 (inactive)	-0.451 (inactive) and -0.576 (inactive)	2.66 and 3.19	-0.889 (inactive) and -0.743 (inactive)	0.149 and -0.0615	-0.0727 and -0.216	1.11 and 1.07	-0.0025 and -0.114
COC(=O)C1=C(C)N(Cc2ccccc2)C2=C(C(=O)c3ccccc3)[C@H](c3ccccc3)[C@@](O)(C(=O)OC)C(=O)N2[C@@H]1c1ccccc1	-0.195 and -0.325	-0.16 and 0.0962	-0.0759 and -0.0691	0.429 and 0.387	0.98 and 0.272	0.296 and -0.085	0.672 and 0.253	-0.363 (inactive) and 0.429 (inactive)	0.128 and 0.0478	-0.236 and 0.625	0.518 and 0.722	0.504 (inactive) and 0.653 (inactive)	-0.413 (inactive) and -0.0902 (inactive)	34.6 (active) and 0.863 (inactive)	0.886 and 0.23	0.591 (inactive) and 0.311 (inactive)	0.0039 and -0.115	0.495 and 0.653	0.858 and 0.808	0.127 and -0.123
CCOC(=O)CCN1C(=O)[C@H]2[C@H]3[C@H](O)[C@H](O)CC(=NNC(=O)OCC)[C@@H]3CC[C@H]2C1=O	-0.144	0.303	-0.0459	0.348	0.708	-0.388	-0.0801	0.142 (inactive)	0.62	-0.0994	0.763	-0.373 (inactive)	-0.769 (inactive)	-0.491 (inactive)	0.45	0.441 (inactive)	0.0634	0.531	0.316	0.095
CO[C@@H]1COC(=O)CC=C[C@H](C)[C@@H](NS(=O)(=O)c2ccc(C)cc2)COC(=O)CC=C[C@@H]1C	-0.226 and -0.425	0.711 and 1.44	-0.234 and -0.127	0.433 and -0.153	0.671 and -0.333	0.0292 and -0.476	0.628 and 0.956	0.994 (inactive) and 0.445 (inactive)	0.0151 and 0.106	0.113 and -0.0391	1.16 and 1.54	0.403 (inactive) and -0.552 (inactive)	-0.733 (inactive) and -0.194 (inactive)	0.62 (inactive) and -1.52 (inactive)	0.633 and -0.853	0.56 (inactive) and 0.132 (inactive)	-0.0785 and -0.186	1.27 and 1.31	0.634 and 0.525	-0.115 and 0.0097
COc1ccc(O[C@H]2C=C[C@@H](c3ccccc3)O[C@@H]2COC(=O)CCC(C)=NO[C@H](C)c2cn([C@H](CO)Cc3ccccc3)nn2)cc1	-0.647 and -0.694	0.535 and 0.365	-0.0682 and -0.171	0.241 and 0.038	0.203 and 0.35	0.338 and 0.692	-0.0177 and 0.384	1.61 (inactive) and 1.46 (inactive)	0.0869 and -0.364	-0.0196 and 0.201	0.88 and 0.299	0.479 (inactive) and 0.555 (inactive)	0.52 (inactive) and 0.0557 (inactive)	0.616 (inactive) and 1.32 (inactive)	0.026 and 0.303	0.204 (inactive) and 0.524 (inactive)	-0.353 and -0.312	0.393 and 0.795	0.155 and 0.167	0.257 and -0.336
C=CCN(Cc1ccccc1)C(=O)C(c1cccs1)N(C(=O)/C=C\C(=O)O)c1c(Cl)cccc1CO (stereo not given)	0.233 and 1.13	-0.778 and -1.07	-0.241 and -0.193	-1.08 and -2.14	-1.53 and -2.16	-0.984 and -1.12	0.462 and -0.851	-0.0406 (inactive) and 0.885 (inactive)	-1.91 and -1.01	-0.549 and -0.38	-0.716 and -1.9	0.506 (inactive) and -0.555 (inactive)	0.172 (inactive) and 0.261 (inactive)	0.23 (inactive) and -0.457 (inactive)	-1.36 and -0.736	2.07 (inactive) and -0.369 (inactive)	-0.128 and -0.121	-2.28 and -3.61	-1 and -1.49	-0.252 and -0.359
